# CHT block: inhibitors of human choline transporter CHT. High affinity choline transporter 1 (Homo sapiens), Q9GZV3. CHT-expressing cells, membrane potential dye, choline response; active compounds read low. B-score at 10 µM. actives 0.86% (n = 310,000);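 active means B-score over 3 SD under the library average, and starting fluorescence ratio not unusually high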;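 further: choline stimulus applied at its EC90 after an EC20 pre-addition; B-score computed on integrated fluorescence ratio after choline addition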
# PREPL inh: PREPL enzyme inhibitors, primary screen, biochemical, fluorescence polarization. recombinant PREPL, fluorescence polarization activity-based probe. inhibition, % at 5.96 µM. actives 0.68% (n = 320,000). AID 2751, 2010; in the data active means inhibition above about 43%;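 further: 0% = enzyme with DMSO and 100% = wells lacking enzyme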
# Target sequence (Q4J6C6 whole entry, looked up): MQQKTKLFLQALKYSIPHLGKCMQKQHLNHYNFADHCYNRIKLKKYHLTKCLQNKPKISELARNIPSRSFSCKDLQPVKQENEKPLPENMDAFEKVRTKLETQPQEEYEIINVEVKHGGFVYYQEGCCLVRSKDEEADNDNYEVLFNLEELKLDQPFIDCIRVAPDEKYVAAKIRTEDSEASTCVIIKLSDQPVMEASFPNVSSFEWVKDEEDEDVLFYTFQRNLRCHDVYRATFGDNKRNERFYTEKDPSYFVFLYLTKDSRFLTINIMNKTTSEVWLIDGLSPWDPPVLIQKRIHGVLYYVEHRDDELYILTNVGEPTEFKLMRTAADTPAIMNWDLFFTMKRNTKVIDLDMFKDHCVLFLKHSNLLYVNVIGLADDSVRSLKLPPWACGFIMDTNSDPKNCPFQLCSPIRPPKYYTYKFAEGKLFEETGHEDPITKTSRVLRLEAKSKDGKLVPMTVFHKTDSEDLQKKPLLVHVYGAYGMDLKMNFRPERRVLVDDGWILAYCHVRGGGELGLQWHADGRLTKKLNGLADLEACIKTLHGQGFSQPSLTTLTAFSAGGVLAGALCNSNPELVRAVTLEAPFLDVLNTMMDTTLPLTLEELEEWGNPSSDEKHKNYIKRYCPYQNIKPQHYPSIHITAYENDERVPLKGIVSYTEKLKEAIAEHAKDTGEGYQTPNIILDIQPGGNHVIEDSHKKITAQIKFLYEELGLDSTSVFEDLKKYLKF
# CHT allo act: CHT positive allosteric modulators, primary screen, cell-based, membrane potential dye, choline EC20; CHT-expressing cells; active compounds read high; LV-AA mutant CHT in HEK293 cells; actives 0.49% (n = 310,000); B-score at 10 µM; AID 488977, 2010; High affinity choline transporter 1 (Homo sapiens), Q9GZV3;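 active means initial fluorescence not abnormally high and integrated response B-score, plate-corrected, over 3 SD above library mean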
# AI-2 QS mod: Vibrio harveyi AI-2 quorum sensing modulators, primary screen, JMH597 strain, luminescence/OD600 ratio | Vibrio harveyi JMH597 AI-2 luminescence/OD600 ratio, 9 h; active compounds read low; strain lacks LuxN and CqsS sensors; 0 = neutral-control median | activity change, % at 7.5 µM | actives 0.4% (n = 300,000) | AID 2094, 2009; in the data active means activity change below about -75%, passing the limit was not always enough;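 further: luminescence divided by OD600 gain over 9 h not by final OD600 alone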
# ALR inh: inhibitors of human ALR sulfhydryl oxidase, primary screen, biochemical, H2O2 detection, HRP-luminol luminescence, single point. purified ALR, DTT oxidation. inhibition, % (test concentration not listed). actives 3.8% (n = 290,000);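 active means mean replicate inhibition above about 79%, with every replicate also reaching it, limit read from the data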
# Numbers without * were called inactive; i = inactive; . = not tested or not shown. In the library only some 5% were active in any assay of this set; here they are far more common.
SMILES,CHT block,PREPL inh,CHT allo act,AI-2 QS mod,ALR inh
O=C(CSc1nnc(CNC(=O)c2c(F)cccc2Cl)o1)Nc1ccc2c(c1)OCO2,i,13.6,i,36.9,97.1*
CN(C)/C=N/c1nc(-c2ccc3c(c2)OCO3)cs1,i,-1.1,i,11.9,97.5*
O=C(CCN1CCN(C(c2ccccc2)c2ccccc2)CC1)N/N=C/c1ccc(O)cc1,i,9.7,i,21.7,98.4*
Cc1nn(-c2ccc(F)cc2)c(Cl)c1C(=O)OC(C)C(=O)N(C)C1CCCCC1 (centres undefined),.,22.1,.,.,0.1
COC(C(=O)Nc1ccnn1C1CCN(Cc2ccc(CO)o2)CC1)c1ccccc1 (centres undefined),i,0.5,i,22.6,-5.0
O=C(CSc1nnc(-c2ccccn2)n1Cc1ccco1)c1ccc(Cl)cc1,i,-14.7,i,10.5,97.3*
CC1=N/C(=C\c2ccc(OC(C)C)cc2)C(=O)N1c1ccc(C(=O)O)cc1,i,1.2,i,-82.5*,23.0
CC(C)Cc1nc(N2CCN(C(=O)c3ccco3)CC2)c(C#N)c2c1CCCC2,i,25.1,i,-0.2,3.6
Cc1nn(Cc2cccc(C(=O)NN)c2)c(C)c1Cl,i,-20.8,i,-3.4,96.9*
O=C(NC(=S)NNC(=O)c1cccs1)c1ccccc1,i,14.1,i,-39.9,98.5*
COc1ccc(-c2csc3nc(-c4cccnc4)nc(Cl)c23)cc1OC,i,17.6,i,10.0,97.6*
COC(=O)CSc1nc2sc3c(c2c(=O)n1-c1ccc(OC)cc1)CCN(C)C3,.,.,.,10.2,.
COc1ccc(S(=O)(=O)N2CCOC23CCN(S(=O)(=O)c2ccc(C)cc2)CC3)cc1,i,13.6,i,19.9,-5.8
COc1ccc(Cl)cc1Nc1nc(-c2sc(NC(=O)c3ccccc3)nc2C)cs1,i,22.4,i,-1.8,44.2
O=C(NCCc1ccccc1)C(c1ccccc1F)N(C(=O)c1csnn1)C1CC1 (centres undefined),i,6.2,i,.,-0.2
COc1cc(/C=C(/C#N)c2nc3ccccc3[nH]2)ccc1OC(=O)c1ccco1,i,83.2*,i,32.6,1.4
CN(C)CCCn1c(SCC(=O)N2c3ccccc3Sc3ccccc32)nc2ccccc2c1=O,i,-43.0,i,-2.8,97.2*
Cc1ccc(NC(=O)N2CCC(NC(=O)C(C)(C)C)CC2)cc1,i,1.6,i,8.1,-4.4
Cc1ccc(-c2nc3cnccn3c2Nc2ccc3c(c2)OCO3)cc1,i,31.1,i,16.6,.
CC(C)CCNC(=O)c1ccc(-c2ccccc2)cc1,i,-0.6,i,9.6,-11.4
Oc1ccc(-c2cnns2)c(O)c1,i,-1.9,i,19.7,98.7*
O=C(CCc1ccccn1)N1CCCC(Nc2cccc(F)c2)C1 (centres undefined),i,4.3,i,35.4,50.7
O=C(CSc1nnc(CNC(=O)c2ccccc2F)o1)c1ccc(Cl)cc1,i,-17.9,i,20.7,99.0*
O=C(/C=C/c1ccccc1[N+](=O)[O-])c1ccc(F)cc1,i,11.9,i,10.3,98.1*
CN(C)c1ccc(CN(C(=O)c2ccccc2Br)C2CCS(=O)(=O)C2)cc1 (centres undefined),i,8.3,i,0.1,95.7*
SMILES,CHT block,PREPL inh,CHT allo act,AI-2 QS mod,ALR inh
COc1cccc(NC(=O)CSc2nnc(-c3ccco3)c(-c3ccco3)n2)c1,-7.35*,-0.7,i,16.3,98.8*
CN(C)c1ccc(O)c2c1CC1CC3[C@@H](N(C)C)C(=O)C(C(N)=O)=C(O)[C@]3(O)C(=O)C1=C2O (some centres undefined),i,9.7,i,-87.1*,.
CN(C)c1ccc(-n2cc3c(=O)n(C)c(=O)n(C)c3c2)cc1,i,30.1,i,19.2,98.5*
O=[N+]([O-])c1c(NCc2ccccc2)cc(N2CCc3ccccc3C2)c2nonc12,i,2.9,i,22.7,-19.9
O=C(CSc1nc2ccccc2o1)N/N=C/c1ccc(C(=O)O)cc1,i,-2.3,i,12.1,.
Cc1cc(=O)[nH]c(SCC(=O)Nc2ccc(S(=O)(=O)N3CCCCC3)cc2)n1,i,-15.2,i,14.7,98.2*
N#Cc1cc(-c2ccccc2)oc1NC(=O)c1ccccc1,i,6.1,i,26.4,78.8*
Cc1ccc(O)c(-c2cc(C(=O)NCc3ccncc3)[nH]n2)c1,i,-2.9,i,-40.7,90.2*
CCOc1ccc(CCNC(=O)c2cccc(NC3=NC4CS(=O)(=O)CC4S3)c2)cc1 (centres undefined),i,-5.5,i,28.4,2.0
CCCN(CCC)C(=S)NC(=O)c1ccc(-c2ccccc2)cc1,i,14.4,i,12.6,98.9*
COc1cccc(NC(=O)Nc2ccccc2C(N)=O)c1,i,5.5,i,17.9,-2.8
Cc1oc(-c2ccccc2Cl)nc1CS(=O)CC(=O)NC1CC1 (centres undefined),i,-5.1,i,1.6,99.2*
Cc1cccc(OCC(=O)NNc2c3ccccc3nc3ccccc23)c1,i,22.8,i,19.1,98.9*
O=C(NNC(=S)NC(=O)c1cccc([N+](=O)[O-])c1)c1ccc(O)cc1,i,1.0,i,38.8,88.2*
O=C(c1cc2ccccc2oc1=O)N(Cc1cccc(Br)c1)C1CCS(=O)(=O)C1 (centres undefined),i,10.2,i,31.9,-4.0
CC(C)(C)NS(=O)(=O)c1ccc(NC(=O)CS(=O)(=O)Cc2ccccc2)cc1,i,7.9,i,24.2,-3.3
COc1cc(NC(=O)CSc2ncnc3sc4c(c23)CCCC4)c(C(=O)O)cc1OC,i,7.7,i,18.4,88.3*
N#C/C(N=Nc1ccccc1O)=N\Nc1ccccc1O,-10.8*,18.1,i,23.6,98.8*
Oc1ccc(CCc2n[nH]c(=S)n2-c2ccc(F)cc2)cc1,i,-8.2,i,23.3,80.5*
COc1ccc(-c2nc(CSCC(=O)NCc3ccc4c(c3)OCO4)c(C)o2)cc1OC,i,0.4,i,21.7,99.2*
Cc1ccc(-c2csc(NC(=O)CSc3nc4ccccc4[nH]3)n2)cc1,.,.,.,7.3,.
CC1(C)CN=c2s/c(=C\c3ccc(Cl)cc3)c(=O)n2C1,i,22.8,i,6.4,96.9*
COc1ccc(/C=C/C(=O)NC(=S)NNC(=O)Cc2cccs2)cc1OC,i,17.2,i,39.2,-62.4
C=CCn1c(SCC(=O)c2ccc(O)c(O)c2)nnc1-c1cccc(Cl)c1,.,18.9,.,.,97.8*
O=c1cc(-c2ccccc2)nc(/C=C/c2ccccc2)[nH]1,i,8.1,i,4.5,.
O=C(CSc1ccc(-c2ccccn2)nn1)Nc1cccc(F)c1,i,34.4,i,-0.2,-1.9
